Rows were chosen to be rich in hits. Some 4.2% of all compounds tested hit in one or more screens of this group.
hcDAF-12 act: H. contortus DAF-12 nuclear receptor activators, primary screen, cell-based, luminescence, HEK293, lit1-tk-luc reporter | HEK293 hcDAF-12 lit1-tk-luc reporter; 0% DMSO, 100% Δ7-dafachronic acid | activation, % at 6.8 µM | 370,000 compounds, 1.4% hits;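 active means activation above the mean of all tested compounds plus 3 SD, cut at about 5.5% in these data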
hgDAF-12 ag: H. glycines DAF-12 receptor agonists, primary screen, cell-based, luminescence, HEK293, GAL4 fusion, UAS-luciferase; HEK293 GAL4-hgDAF12 UAS-luciferase reporter, agonist luminescence; normalized to butyrate control; activation, % at 6.8 µM; Nuclear hormone receptor DAF-12 (Heterodera glycines), GAL4 fusion; 370,000 compounds, 1.8% hits;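 active means activation above a cutoff set at the mean of all screened compounds plus 3 SD, cut at about 10% in these data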
ssDAF12 agonist: S. stercoralis DAF-12 nuclear receptor activators, primary screen, cell-based, luminescence, HEK293, GRIP1 co-expression, lit1-tk-luc; Nuclear hormone receptor DAF-12 (Strongyloides stercoralis); activation, % at 6.8 µM; AID 652126, 2013; HEK293 ssDAF-12/GRIP1 lit1-tk-luc reporter; % of 3 µM dafachronic acid response; 370,000 compounds, 1% hits;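 active means activation above the mean over all tested compounds plus 3 SD, cut at about 0.9% in these data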
SMARCA2 activ: SMARCA2 (BRM) function activators, primary screen, cell-based, luminescence, high throughput; activation, % at 9.1 µM; MG213 cells, MMTV-luciferase reporter, dexamethasone, overnight; AID 652017, 2013; 370,000 compounds, 1% hits; in the data active means activation above about 7.8%
DAX1 StAR inh: DAX1 (NR0B1) inhibitors on StAR promoter, primary screen, cell-based, luminescence, SF-1 (NR5A1), full-length DAX-1; HEK293T StAR-luciferase reporter, SF-1/DAX-1 repression relief; inhibition, % at 6.8 µM; 370,000 compounds, 1.1% hits; AID 652010, 2013;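 active means inhibition above the mean over all tested compounds plus 3 SD, cut at about 3.6% in these data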;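 further: higher inhibition means more luminescence from relief of DAX-1 repression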
SMARCA2 conf: SMARCA2 (BRM) function activators, confirmation, cell-based, luminescence, triplicate; shares compounds with SMARCA2 activ; MG213 cells, MMTV-luciferase with dexamethasone, overnight; MG213 cells expressing E1A, Rb sequestered; DMSO wells 0%, reference activator 100%; activation, % at 9.1 µM; 3,500 compounds, 30% hits; AID 652260, 2013;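 active means activation above its plate's cutoff, the mean activation of tested wells plus 3 SD, cut at about 7.9% in these data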
VP16 Luc act: GAL4-VP16 luciferase reporter activation, counter-screen for SMARCA2 (BRM) activator project, cell-based, pG5luc, luminescence, high throughput. activation, % at 9.1 µM. HEK293 GAL4-VP16 pG5luc reporter; scaled: DMSO wells 0%, SAHA wells 100%. 3,500 compounds, 41% hits. shares compounds with SMARCA2 activ;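 active means activation above the solvent-only control well mean plus 3 SD, averaged across control plates, cut at about 5.2% in these data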
Hits are given with their value.

What do the screens show for `Cc1ccc(-c2c(C)cc3oc(=O)cc(-c4ccccc4)c3c2C)cc1`?
hcDAF-12 act: inactive; hgDAF-12 ag: inactive; ssDAF12 agonist: inactive; SMARCA2 activ: inactive; DAX1 StAR inh: inactive

What do the screens show for `O=C(CSc1cc(Cl)ccc1Cl)N/N=C/c1ccc[nH]1`?
hcDAF-12 act: inactive; hgDAF-12 ag: inactive; ssDAF12 agonist: inactive

How did Nc1c(-c2ccccc2)c(CN2CCOCC2)nn1-c1ccccc1 do in these assays?
hcDAF-12 act: inactive; hgDAF-12 ag: inactive; ssDAF12 agonist: inactive; SMARCA2 activ: 12; DAX1 StAR inh: inactive; SMARCA2 conf: inactive; VP16 Luc act: inactive

How did COc1ccc(Oc2c(Cl)cnn(-c3cc(C)cc(C)c3)c2=O)cc1 do in these assays?
hcDAF-12 act: inactive; hgDAF-12 ag: inactive; ssDAF12 agonist: inactive

How did C[C@]12Cc3ccccc3C1CC1=N[C@@H](c3ccccn3)O[C@@]13C[C@@H]2C(=O)N3C1CCN(Cc2ccccc2)CC1 (stereo partly specified) do in these assays?
hcDAF-12 act: inactive; hgDAF-12 ag: inactive; ssDAF12 agonist: inactive; SMARCA2 activ: inactive; DAX1 StAR inh: inactive

Results for COc1ccccc1OCCn1nnc2ccccc21 ?
hcDAF-12 act: inactive; hgDAF-12 ag: inactive; ssDAF12 agonist: inactive; SMARCA2 activ: 11; DAX1 StAR inh: inactive; SMARCA2 conf: inactive; VP16 Luc act: inactive

How did Cc1ccc(NC(=O)NNC(=O)c2cc3ccccc3cc2O)cc1C do in these assays?
hcDAF-12 act: inactive; hgDAF-12 ag: inactive; ssDAF12 agonist: inactive; SMARCA2 activ: inactive; DAX1 StAR inh: inactive

What do the screens show for `S=c1nc(-c2ccccc2)c(-c2ccccc2)n[nH]1`?
hcDAF-12 act: inactive; hgDAF-12 ag: inactive; ssDAF12 agonist: inactive; SMARCA2 activ: inactive; DAX1 StAR inh: inactive

What do the screens show for `Cc1ccc(NC(=O)c2ccc([N+](=O)[O-])o2)cc1S(=O)(=O)N1CCOCC1`?
hcDAF-12 act: inactive; hgDAF-12 ag: inactive; ssDAF12 agonist: inactive; SMARCA2 activ: 17; DAX1 StAR inh: inactive; SMARCA2 conf: 14; VP16 Luc act: inactive

Results for COc1nc(C)nc2c1sc1nc3c(cc12)COC(C)(C)C3 ?
hcDAF-12 act: inactive; hgDAF-12 ag: 13; ssDAF12 agonist: inactive; SMARCA2 activ: 10; DAX1 StAR inh: 3.9; SMARCA2 conf: inactive; VP16 Luc act: 13

What do the screens show for `O=C(N/N=C/C=N/NC(=O)c1ccco1)c1ccco1`?
hcDAF-12 act: inactive; hgDAF-12 ag: inactive; ssDAF12 agonist: inactive; SMARCA2 activ: inactive; DAX1 StAR inh: inactive

How did O=C(CSc1nnc(NC2CC2)s1)c1ccc[nH]1 do in these assays?
hcDAF-12 act: inactive; hgDAF-12 ag: inactive; ssDAF12 agonist: inactive; SMARCA2 activ: 12; DAX1 StAR inh: inactive; SMARCA2 conf: 10; VP16 Luc act: 7.3

How did COc1cc(F)ccc1-c1csc(C(C)(O)c2ccc(F)c(F)c2)n1 (stereo unspecified) do in these assays?
hcDAF-12 act: inactive; hgDAF-12 ag: inactive; ssDAF12 agonist: inactive; SMARCA2 activ: 9.1; DAX1 StAR inh: inactive; SMARCA2 conf: inactive; VP16 Luc act: inactive

What do the screens show for `O=C(CSc1ccc(-c2cccs2)nn1)N1CCCCCC1`?
hcDAF-12 act: inactive; hgDAF-12 ag: inactive; ssDAF12 agonist: inactive; SMARCA2 activ: 13; DAX1 StAR inh: inactive; SMARCA2 conf: inactive; VP16 Luc act: 5.7
